# Measurements: PubChem BioAssay (NCI)
# The panel holds about 83,000 compounds, 20% with a hit somewhere; the sample as a whole holds those more often.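 Method: cells in 96-well plates; compound added at one concentration; 48 h incubation; percent growth measured; values under 10 scored active.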 Unmarked numbers belong to inactive results. Active and inactive are the calls of the source.
# Key:
# Test in all cases: NCI-60 one-dose screen, 48 h (100 = growth as untreated, 0 = no growth, -100 = all killed)
# Settings in all cases: 10 µM unless noted
# [1] = system: NCI-H23 lung
# [2] = system: NCI-H226 lung
# [3] = system: NCI-H322M lung
# [4] = system: HOP-62 NSCLC
# [5] = system: NCI-H460 lung
# [6] = system: NCI-H522 lung
# [7] = system: A549/ATCC NSCLC
# [8] = system: 786-0 renal
# [9] = system: COLO 205 colon
# [10] = system: DU-145 prostate
# [11] = system: K-562 leukemia
# [12] = system: MALME-3M melanoma
# [13] = system: MDA-MB-231 breast
# [14] = system: RXF 393 renal
# [15] = system: SF-268 CNS
# [16] = system: SF-295 CNS
# [17] = system: SF-539 CNS
# [18] = system: UACC-257 melanoma
# [19] = system: M14 melanoma
# [20] = system: HCT-15 colon
Structure (SMILES),growth [1],growth [2] [%],growth [3] [%],growth [4],growth [5],growth [6],growth [7],growth [8],growth [9],growth [10],growth [11],growth [12],growth [13],growth [14],growth [15],growth [16],growth [17],growth [18],growth [19],growth [20]
CC(C)(C)c1ccc(C(O)CCCN2CCC(C(O)(c3ccccc3)c3ccccc3)CC2)cc1 (centres undefined),4.7% (active),57.5,53.8,-79.5% (active),-84.9% (active),-74.6% (active),-39.8% (active),-97.4% (active),-86.9% (active),-75.7% (active),-39.9% (active),-78.5% (active),-89.4% (active),-97.8% (active),-65.6% (active),-69.7% (active),-76.4% (active),-78.2% (active),-91.3% (active),-73.7% (active)
O=C(NCCc1ccccc1)C1CCC(=O)N1Cc1ccc(Br)cc1 (centres undefined),104%,95.1,101,93%,102%,67.1%,79.1%,105%,108%,109%,107%,96.7%,114%,106%,106%,106%,96%,79.9%,104%,108%
Clc1cc(Cl)c(OCC#CI)cc1Cl,97.3%,43.1,127,108%,100%,18%,101%,98.9%,5.9% (active),86.8%,69.5%,0.95% (active),83.2%,-11.9% (active),98.6%,101%,33.2%,-3.08% (active),37.7%,42.1%
CCCCC1Nc2nc(SC)n(C)c(=O)c2CN(Cc2ccccc2)C1=O (centres undefined),98.4%,84.9,90.6,97.9%,104%,76%,94.5%,78.4%,112%,112%,141%,132%,94.5%,77.2%,100%,94.9%,85.2%,90.1%,89.8%,
CCCCCCCCCCCCCCCCCC1=NC(C)(C)CN1CCO,38.9%,17.6,59.8,-74.9% (active),-51.7% (active),-58.2% (active),-28.9% (active),-53.6% (active),-59.9% (active),2.01% (active),-49.5% (active),11.8%,-61.7% (active),-47.3% (active),-67.1% (active),-2.44% (active),-80.6% (active),-10.6% (active),-74.7% (active),-55.4% (active)
O=C(C(Br)Br)C(Br)C(Br)c1ccccc1 (centres undefined),90.1%,95,109,109%,104%,-33.3% (active),98.5%,107%,4.54% (active),87.4%,18.9%,-37.9% (active),109%,25.3%,116%,116%,97.2%,57.7%,81.5%,20.5%
COc1cc2c(c(OC)c1OC)CCc1cnoc1-2,104%,102,107,156%,106%,102%,103%,155%,134%,116%,99.8%,100%,107%,121%,109%,108%,100%,103%,122%,102%
CC[C@@H]1OC(=O)[C@H](C)[C@@H](O[C@H]2C[C@@](C)(OC)[C@@H](O)[C@H](C)O2)[C@H](C)[C@@H](O[C@@H]2O[C@H](C)C[C@H](N(C)C)[C@H]2O)[C@](C)(O)C[C@@H](C)[C@@H]2N[C@@H](COCCOC)O[C@H]([C@H]2C)[C@]1(C)O,94%,110,96,107%,117%,98.6%,100%,95.8%,98.7%,100%,103%,99.5%,94.6%,116%,112%,110%,106%,106%,99.7%,109%
